Reference: PubChem BioAssay (NCI)
About 83,000 compounds went through this panel and 20% of them were active in at least one assay; those are over-represented in the sample as a whole.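 Results are percent growth after 48 hours of single-concentration exposure. 100 means growth as in untreated cells, lower positive values show inhibition; negative values down to -100 show cell death.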 A number with no mark means an inactive call. Calls of active or inactive are those of the source. How the source made its calls: active means growth percent below 10; inactive means the rest.

Experiments:
Test in all cases: NCI-60 one-dose screen, 48 h (100 = growth as untreated, 0 = no growth, -100 = all killed)
Settings in all cases: 10 µM
SN12C renal = tested on: SN12C renal
UO-31 renal = tested on: UO-31 renal
ACHN renal = tested on: ACHN renal
CAKI-1 renal = tested on: CAKI-1 renal
A498 renal = tested on: A498 renal
CCRF-CEM leukemia = tested on: CCRF-CEM leukemia
MOLT-4 leukemia = tested on: MOLT-4 leukemia
SR leukemia = tested on: SR leukemia
TK-10 renal = tested on: TK-10 renal

Structure (SMILES) | growth (SN12C renal) [%] | growth (UO-31 renal) | growth (ACHN renal) | growth (CAKI-1 renal) | growth (A498 renal) | growth (CCRF-CEM leukemia) | growth (MOLT-4 leukemia) | growth (SR leukemia) | growth (TK-10 renal)
COc1cc(-c2cc(-c3cc4c([nH]c5ccccc54)c(-c4cc(OC)c(OC)c(OC)c4)n3)cc(-c3ccccc3)n2)cc(OC)c1OC | 54.6 | 36.9% | 62.8% | 32.9% | 54.5% | 37.9% | 18.5% | 16.7% | –
CN(Cc1ccccc1)Cc1ccc([N+](=O)[O-])cc1I | 99.9 | – | 101% | 93% | 81.4% | – | 91.1% | 67.2% | 106%
O=C(Nc1cccc(-n2cc(-c3ccncc3)c(-c3ccc(O)c(Cl)c3)n2)c1)c1ccc(N2CCOCC2)c(C(F)(F)F)c1 | 57.5 | 13.1% | 29.3% | 26.5% | 71.7% | 20.2% | 40.2% | 18% | –
CC(=O)c1nc2ccccc2n1CCNC(N)=O | 89.6 | 78.8% | 91.3% | 105% | 78.8% | 68.3% | 77.2% | 43.5% | –
COc1ccc(OC)c(NC(=O)c2sc3nc4c(cc3c2N)C(=O)CCC4)c1 | 95.5 | – | 106% | 86.3% | 3.5% (active) | 84.4% | 93.1% | 73.7% | 98%
COc1cc(-c2cc(/C=C/C(=O)c3ccc(F)c(F)c3)[nH]n2)cc(OC)c1OC | 39.2 | 61.2% | 36.8% | 6.42% (active) | 60.9% | 33.3% | 41% | 44.3% | –
c1ccc(CNc2ncnc3scc(-c4cccs4)c23)nc1 | 63 | – | 54.7% | 58% | 27.6% | 63.7% | 50.5% | 61.5% | 126%
NC(=O)CC1(c2ccccc2)CCCCC1 | 101 | – | 104% | 96.8% | 102% | 98.9% | 94.2% | 90.9% | 109%
COc1cccc(C(=O)Nc2ccc(CN3CCc4nc5cc(OC)c(OC)cc5cc43)cc2)c1 | 54.1 | – | 36.9% | 21.7% | 20.5% | 28.7% | 25.7% | 24.1% | 42.4%
COc1ccc(-c2nn(-c3cccc(NC(=O)Nc4cc(C(F)(F)F)cc(C(F)(F)F)c4)c3)cc2-c2ccncc2)cc1Cl | 18.9 | – | 11% | -12.3% (active) | -16.5% (active) | -17.8% (active) | -15.3% (active) | -19.6% (active) | 11.8%
CC(=O)c1nc2ccccc2n1CCN1CCN(C)CC1 | 46.7 | – | 78% | 94.1% | 36.6% | 3.66% (active) | 49.9% | 6.52% (active) | –
O=C(Nc1cccc(-n2cc(-c3ccncc3)c(-c3cc(O)cc(Cl)c3)n2)c1)c1cc(C(F)(F)F)cc(C(F)(F)F)c1 | 50.3 | – | 37.7% | 58.5% | 40.3% | 26.9% | 19.5% | 3.15% (active) | 73%
CN(C)N=Nc1nn(C(=O)Nc2ccc(Cc3ccccc3)cc2)c2ccccc12 | 58.9 | 41.9% | 34.3% | 15.5% | 82.4% | – | 64.1% | 59.8% | –
CC(=O)O[C@]1(C)CC[C@H]2[C@H](CNCCc3ccc(Cl)cc3)C(=O)O[C@@H]2C2=C(C)C(=O)C[C@H]21 | 94.2 | – | 96.2% | 98.5% | 86.9% | 83.6% | 71% | 81.4% | 97.7%
O=C1/C(=C\c2ccc(Cl)cc2)CN(C(=O)c2ccccc2)C/C1=C\c1ccc(Cl)cc1 | 36.8 | 2.38% (active) | 47.4% | 32.4% | 84.2% | 11.2% | 21.5% | -20.1% (active) | –
CSc1nn(-c2ccccc2)c2ncnc(Oc3ccc(C)cc3)c12 | 88.8 | 84.4% | 76% | 84.8% | 67.8% | – | 94.9% | 91.8% | –
O=C(Nc1cccc(-n2cc(-c3ccncc3)c(-c3ccc(O)c(Cl)c3)n2)c1)c1cc(C(F)(F)F)cc(C(F)(F)F)c1 | 63.6 | 47.8% | 44.8% | 30.7% | 57.2% | 29.5% | 34.4% | 39.1% | –
ClC(Cl)(Cl)c1nc2nccnc2[nH]1 | 98 | – | 103% | 87.2% | 107% | 96.7% | 104% | 102% | 119%
c1ccc(CO[C@H]2CO[C@H]3[C@@H]2OC[C@H]3OCc2ccccc2)cc1 | 102 | – | 101% | – | 110% | 99.2% | 95.2% | 94.6% | 101%
Cc1ccc(S(=O)(=O)OCCN(CCOS(=O)(=O)c2ccc(C)cc2)c2c[nH]c(=O)[nH]c2=O)cc1 | 97.4 | – | 99% | 97.5% | 117% | – | 104% | 104% | 112%
COc1cc(-c2cc(/C=C/C(=O)c3ccc(N)cc3)[nH]n2)cc(OC)c1OC | 13.2 | – | -52.8% (active) | 9.46% (active) | -8.28% (active) | 5.88% (active) | 3.34% (active) | 9.82% (active) | -2.46% (active)
COc1cccc(Cn2c(-c3nonc3N)nc3ccccc32)c1 | 43.8 | 33.2% | 46.6% | 20.5% | -19.3% (active) | 9.82% (active) | 25.6% | -5.32% (active) | –
CC/C(C)=C(\C)C(=O)O | 111 | – | 116% | 95.5% | 110% | – | 101% | 107% | –
O=C(Nc1cccc(-n2cc(-c3ccncc3)c(-c3ccc(O)c(Cl)c3)n2)c1)c1ccc(Cl)c(Cl)c1 | 70.9 | – | 49% | 13% | 74.6% | 33% | 45.8% | 15.1% | 104%
COc1ccc(Oc2nc(NC3CCCC3)nc(Sc3ccc(OC)cc3)n2)cc1 | 78.9 | – | 79.5% | 49.3% | 65.5% | 53.2% | 40.2% | 45.7% | 109%
COc1cc(C2CC(c3ccc(Nc4ccnc5cc(Cl)ccc45)cc3)=NN2c2ccc(Cl)cc2)cc(OC)c1OC (stereo unspecified) | 59.5 | – | 38% | 18.6% | 52.3% | 28% | 31.5% | 12.2% | 64.1%
N#Cc1ncc(Br)c(NC2CCCCCC2)n1 | 93.5 | 84.7% | 100% | 89.4% | 103% | 85% | 86.8% | 80.9% | –
CC(C)(C#N)Nc1ccccc1 | 98.8 | – | 97.8% | 83.5% | 103% | 97.1% | 102% | 116% | 115%
